{"source": "ChEMBL document CHEMBL3433997", "about": "“St. Jude Leishmania screening dataset” (2016)", "assay_type_in_all_cases": "functional", "key": {"[1]": {"target": "Solute carrier family 2, facilitated glucose transporter member 1 (Homo sapiens) (UniProt P11166)", "sequence (P11166 whole entry)": "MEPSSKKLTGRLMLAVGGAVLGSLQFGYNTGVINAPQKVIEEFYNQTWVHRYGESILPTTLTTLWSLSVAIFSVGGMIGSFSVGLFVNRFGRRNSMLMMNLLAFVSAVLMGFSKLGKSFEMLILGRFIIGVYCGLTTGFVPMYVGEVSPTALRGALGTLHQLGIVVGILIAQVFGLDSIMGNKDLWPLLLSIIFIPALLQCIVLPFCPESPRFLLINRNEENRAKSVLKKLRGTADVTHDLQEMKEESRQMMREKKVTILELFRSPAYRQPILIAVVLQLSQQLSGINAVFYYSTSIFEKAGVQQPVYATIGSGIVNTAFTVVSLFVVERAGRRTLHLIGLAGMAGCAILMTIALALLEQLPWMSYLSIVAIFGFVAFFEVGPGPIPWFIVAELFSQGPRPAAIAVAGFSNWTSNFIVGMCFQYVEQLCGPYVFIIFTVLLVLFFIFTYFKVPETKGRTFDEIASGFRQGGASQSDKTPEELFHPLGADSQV", "experiment": "ST_JUDE_LEISH: Cytotoxicity at 2uM final concentration against transgenic Leishmania Mexicana promastigotes LmGLUT1 that are glucose transport deficient and complemented with the human glucose transporter GLUT1. Activity is measured by DNA content using SYBR green in vitro"}, "[2]": {"target": "Hexose transporter 1 (Plasmodium falciparum) (UniProt O97467)", "experiment": "ST_JUDE_LEISH: Cytotoxicity at 2uM final concentration against transgenic Leishmania Mexicana promastigotes LmPfHT that are glucose transport deficient and complemented with the Plasmodium falciparum hexose transporter. Activity is measured by DNA content using SYBR green in vitro"}, "[3]": {"target": "Glucose transporter (Leishmania mexicana) (UniProt O61059)", "experiment": "ST_JUDE_LEISH: Cytotoxicity at 2uM final concentration against transgenic Leishmania Mexicana promastigotes LmGT2 that are glucose transport deficient and complemented with the L. Mexicana glucose transporter 2. Activity is measured by DNA content using SYBR green in vitro"}}, "data": [{"smiles": "Cc1nc(C)c(-c2ccc(Cl)cc2Cl)c(O)c1Br", "values": [{"measurement": "inhibition", "setting": "[1]", "result": 1.43, "unit": "%"}, {"measurement": "inhibition", "setting": "[2]", "result": 0.95, "unit": "%"}, {"measurement": "inhibition", "setting": "[3]", "result": 3.83, "unit": "%"}]}, {"smiles": "O=C(Nc1nc(-c2ccccn2)cs1)c1ccc(S(=O)(=O)N2CCc3ccccc32)cc1", "values": [{"measurement": "inhibition", "setting": "[1]", "result": 9.61, "unit": "%"}, {"measurement": "inhibition", "setting": "[2]", "result": 15.1, "unit": "%"}, {"measurement": "inhibition", "setting": "[3]", "result": 2.63, "unit": "%"}]}, {"smiles": "Cc1nc(-c2ccc(-c3ccc(NC(=O)c4coc5ccc(N6CC(C)N(C)C(C)C6)cc45)cc3)c(C)c2)no1", "note": "(centres undefined)", "values": [{"measurement": "inhibition", "setting": "[1]", "result": -0.52, "unit": "%"}, {"measurement": "inhibition", "setting": "[2]", "result": 0.17, "unit": "%"}, {"measurement": "inhibition", "setting": "[3]", "result": 3.28, "unit": "%"}]}, {"smiles": "CN1CCN(c2ccc3[nH]c(-c4ccc(Cc5cc(Cl)ccc5OCc5ccccc5)o4)nc3c2)CC1", "values": [{"measurement": "inhibition", "setting": "[1]", "result": 1, "unit": "%"}, {"measurement": "inhibition", "setting": "[2]", "result": 2.32, "unit": "%"}, {"measurement": "inhibition", "setting": "[3]", "result": 2.2, "unit": "%"}]}, {"smiles": "Nc1nc(NCC2CCC(CNS(=O)(=O)c3cccc4ccccc34)CC2)nc2ccccc12", "note": "(centres undefined)", "values": [{"measurement": "inhibition", "setting": "[1]", "result": 7.11, "unit": "%"}, {"measurement": "inhibition", "setting": "[2]", "result": 3.12, "unit": "%"}, {"measurement": "inhibition", "setting": "[3]", "result": 1.21, "unit": "%"}]}, {"smiles": "COc1ccccc1-c1cccc(CNC2CCN(CC3Cn4c(=O)ccc5ccc(F)c3c54)CC2)c1", "note": "(centres undefined)", "values": [{"measurement": "inhibition", "setting": "[1]", "result": 15, "unit": "%"}, {"measurement": "inhibition", "setting": "[2]", "result": 31.3, "unit": "%"}, {"measurement": "inhibition", "setting": "[3]", "result": 54.7, "unit": "%"}]}, {"smiles": "COc1ccc(C2N=C(N)N=C(N)N2OCc2ccccc2)cc1OC", "note": "(centres undefined)", "values": [{"measurement": "inhibition", "setting": "[1]", "result": 0.67, "unit": "%"}, {"measurement": "inhibition", "setting": "[2]", "result": 2.45, "unit": "%"}, {"measurement": "inhibition", "setting": "[3]", "result": 2.49, "unit": "%"}]}, {"smiles": "CC(C)c1ccc(-c2nc3cc(Cl)cnc3[nH]2)cc1", "values": [{"measurement": "inhibition", "setting": "[1]", "result": 3.03, "unit": "%"}, {"measurement": "inhibition", "setting": "[2]", "result": 3.85, "unit": "%"}, {"measurement": "inhibition", "setting": "[3]", "result": 4.06, "unit": "%"}]}, {"smiles": "Cn1c(NC(=O)C2CCC(CNC(=O)c3ccc(O)c(-c4cccc([N+](=O)[O-])c4)c3)CC2)nc2ccccc21", "note": "(centres undefined)", "values": [{"measurement": "inhibition", "setting": "[1]", "result": 1.57, "unit": "%"}, {"measurement": "inhibition", "setting": "[2]", "result": 2.47, "unit": "%"}, {"measurement": "inhibition", "setting": "[3]", "result": 2.44, "unit": "%"}]}, {"smiles": "COc1ccccc1CCNC(=O)c1cc(Br)cc(N2CCN(c3ccncc3)CC2)c1", "values": [{"measurement": "inhibition", "setting": "[1]", "result": 1.16, "unit": "%"}, {"measurement": "inhibition", "setting": "[2]", "result": 2.75, "unit": "%"}, {"measurement": "inhibition", "setting": "[3]", "result": 0.04, "unit": "%"}]}, {"smiles": "O=c1cc(NCCCNCc2cccc(Oc3ccccc3)c2)[nH]c2ccccc12", "values": [{"measurement": "inhibition", "setting": "[1]", "result": 4.28, "unit": "%"}, {"measurement": "inhibition", "setting": "[2]", "result": 2.68, "unit": "%"}, {"measurement": "inhibition", "setting": "[3]", "result": 3.25, "unit": "%"}]}, {"smiles": "CCN(CC)CCN(Cc1ccc(-c2ccc(C(F)(F)F)cc2)cc1)C(=O)Cn1c(CCc2c(F)ccc(F)c2F)nc(=O)c2ccccc21", "values": [{"measurement": "inhibition", "setting": "[1]", "result": 0.63, "unit": "%"}, {"measurement": "inhibition", "setting": "[2]", "result": 1.87, "unit": "%"}, {"measurement": "inhibition", "setting": "[3]", "result": 1.43, "unit": "%"}]}, {"smiles": "Cc1cccc2nc(-c3cccc(-c4ccc(NC(=O)NCc5ccccc5)cc4)c3)[nH]c12", "values": [{"measurement": "inhibition", "setting": "[1]", "result": 1.51, "unit": "%"}, {"measurement": "inhibition", "setting": "[2]", "result": 2.74, "unit": "%"}, {"measurement": "inhibition", "setting": "[3]", "result": 1.31, "unit": "%"}]}, {"smiles": "O=C(Nc1ccc(-c2ccc(-c3nc4ccccc4[nH]3)cc2)cc1)Nc1ccc(Cl)c(Cl)c1", "values": [{"measurement": "inhibition", "setting": "[1]", "result": 3.78, "unit": "%"}, {"measurement": "inhibition", "setting": "[2]", "result": 2.21, "unit": "%"}, {"measurement": "inhibition", "setting": "[3]", "result": -4.96, "unit": "%"}]}, {"smiles": "COc1ccc2nccc(N3CCC(SCCNS(=O)(=O)c4ccc5c(c4)OCCO5)C3)c2n1", "note": "(centres undefined)", "values": [{"measurement": "inhibition", "setting": "[1]", "result": 5.04, "unit": "%"}, {"measurement": "inhibition", "setting": "[2]", "result": 3.57, "unit": "%"}, {"measurement": "inhibition", "setting": "[3]", "result": -0.04, "unit": "%"}]}, {"smiles": "CN(C)Cc1c(O)ccc2[nH]c(-c3ccc(OC(F)(F)F)cc3)nc12", "values": [{"measurement": "inhibition", "setting": "[1]", "result": 3.92, "unit": "%"}, {"measurement": "inhibition", "setting": "[2]", "result": 3.22, "unit": "%"}, {"measurement": "inhibition", "setting": "[3]", "result": 2.9, "unit": "%"}]}, {"smiles": "COc1ccc(Nc2ncc3c(-c4cccc(NC(=O)Cc5ccc(F)cc5)c4)c[nH]c3n2)cc1OC", "values": [{"measurement": "inhibition", "setting": "[1]", "result": 2.27, "unit": "%"}, {"measurement": "inhibition", "setting": "[2]", "result": 2.59, "unit": "%"}, {"measurement": "inhibition", "setting": "[3]", "result": 2.37, "unit": "%"}]}, {"smiles": "Cc1cc(=O)[nH]c(-n2nc(C)cc2NC(=O)C2(c3ccc(Cl)cc3)CCCC2)n1", "values": [{"measurement": "inhibition", "setting": "[1]", "result": 61.6, "unit": "%"}, {"measurement": "inhibition", "setting": "[2]", "result": 66.3, "unit": "%"}, {"measurement": "inhibition", "setting": "[3]", "result": 53.5, "unit": "%"}]}]}
